Bioassay records as filed in PubChem.
Most compounds without a hit are left out; they make up all but 3.5% or so of the library.
MITF inh – human MITF inhibition, primary screen; AID 1259374; actives 0.91% (n = 650,000); AlphaScreen MITF homodimerization, bead proximity signal; O75030; inhibition, % at 2.6 µM; in the data active = inhibition above about 50%;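 also: 0% = vehicle wells with protein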
TEAD-YAP inh – TEAD-YAP interaction inhibition | HEK-TIYL cells, TEAD-Gal4/YAP UAS-luciferase luminescence | inhibition, % at 9.12 µM | actives 1.4% (n = 640,000); in the data active = inhibition above about 32%;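 also: 0% = median of test compound wells and 100% = reference inhibitor wells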
GPR151 ag – activators of human GPR151 | Q8TDV0 | PathHunter beta-arrestin GPR151 cells, luminescence | activation, % at 11.2 µM | actives 1% (n = 650,000) | AID 1508602; in the data active = activation above about 4.9%;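 also: 0% = median of compound wells and 100% = cells with positive control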
Target sequence (Q8TDV0 whole entry, looked up): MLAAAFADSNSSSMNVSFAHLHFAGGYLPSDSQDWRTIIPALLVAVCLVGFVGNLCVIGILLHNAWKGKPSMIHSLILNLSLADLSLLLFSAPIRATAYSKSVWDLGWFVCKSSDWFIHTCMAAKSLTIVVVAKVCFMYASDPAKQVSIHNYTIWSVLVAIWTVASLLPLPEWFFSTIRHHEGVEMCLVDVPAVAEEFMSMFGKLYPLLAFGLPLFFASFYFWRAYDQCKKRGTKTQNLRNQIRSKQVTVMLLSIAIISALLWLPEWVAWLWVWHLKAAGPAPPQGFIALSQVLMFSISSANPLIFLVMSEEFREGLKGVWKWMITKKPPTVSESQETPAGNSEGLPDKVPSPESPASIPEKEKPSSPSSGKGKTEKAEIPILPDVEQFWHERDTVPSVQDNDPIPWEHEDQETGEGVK
FBW7 act – human FBW7 E3 ligase activation, primary screen; AID 1259310; Q969H0; actives 0.13% (n = 650,000); normalized activity (activation), % at 26.1 µM; AlphaScreen FBW7–phospho-cyclin E peptide binding, activator screen; in the data active = normalized activity above about 1.9%;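 also: purified mutant Fbw7 with reduced substrate affinity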
GPR151 conf act – confirmation of human GPR151 activators. shares compounds with GPR151 ag. 6,700 tested, under 10 active. activation, % at 11.2 µM. GPR151 PathHunter beta-arrestin cells, luminescence, 90 min; % of EA-reagent control over plate median;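 active = mean percent activation across replicates above the confirmation screen cutoff of 4.91%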
GPR119 counter – counter-screen for GPR151 activators: effect on human GPR119; shares compounds with GPR151 ag; GPR119 PathHunter beta-arrestin cells, luminescence, 90 min; 0 = compound-well median, 100 = enzyme-acceptor control; activation, % at 11.2 µM; actives 0.3% (n = 6,700);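 active = mean percent activation in the counterscreen above 29.09%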;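 also: counterscreen on off-target GPR119 to flag nonselective hits from the GPR151 activator screen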
Numbers without * were called inactive; nt = no result shown.

SMILES	MITF inh	TEAD-YAP inh	GPR151 ag	FBW7 act	GPR151 conf act	GPR119 counter
C1=C(c2ccccc2)Nc2ncnn2C1c1cccc2ccccc12 (configuration not stated)	-15.4	1.4	-0.6	-0.1	nt	nt
CCCN1C(=O)C(C)(C)COc2cc(NS(=O)(=O)Cc3cccc(Cl)c3)ccc21	-10.7	1.4	1.8	0.4	nt	nt
CCOC(=O)CN(c1cccc(C)c1)C1SC(=O)N(Cc2cccc(C(=O)O)c2)C1=O (configuration not stated)	0.9	-4.6	0.0	0.6	nt	nt
CCC(O)(CC)C(=O)NN(C(=O)CCc1ccccc1)c1ccccc1	6.5	-2.5	0.9	-0.1	nt	nt
CCc1ccc2[nH]c3nc(N/N=C/c4cccc(O)c4)nnc3c2c1	16.3	-7.7	6.7*	-0.1	-0.6	1.8
NNC(=S)NCCc1ccc(Cl)cc1	4.6	12.6	0.0	0.0	nt	nt
COc1ccc(OC)c(NC(=O)CCc2nnc3ccc(N4CCCCC4)nn23)c1	3.7	1.9	1.6	0.0	nt	nt
CCCCOC(=O)C1=C(C)N(C)C(=O)NC1c1ccccc1Cl (configuration not stated)	-3.6	15.2	7.2*	0.3	0.0	-9.2
CCc1ccc(CN2CCC(C(=O)NC(C)C)CC2)cc1	34.1	6.5	-0.4	0.2	nt	nt
COc1ccc(CCNC(=O)NC2CC(=O)N(c3ccccc3)C2)cc1 (configuration not stated)	-1.9	0.4	6.1*	-0.2	-0.5	2.8
Cc1ccc(-c2cc(C(=O)Nc3cccnc3)c3cc(Br)ccc3n2)o1	-5.2	-2.2	6.5*	-0.1	-0.9	-11.2
O=C1N[C@@H](Cc2ccc(Cl)cc2)C(=O)N2CCN(C(=O)c3cc(Cl)cc(Cl)c3)C[C@H]12	1.2	-6.0	15.5*	-0.1	1.3	10.1
Cc1ccc(-c2noc(CCC(=O)NC3CCCCCC3)n2)cc1	19.8	17.6	-1.1	0.6	nt	nt
CC(C)c1nnc(SCC(=O)NC(c2ccccc2)c2ccccc2)n1N	-0.2	-7.8	6.3*	0.0	0.4	-7.3
O=C(NCCN1CCOCC1)c1ccc2c(c1)ncn2-c1ccc(F)cc1F	17.5	-1.4	5.4*	0.1	-0.9	-11.5
CC(C)(C)OC(=O)N1CCCC(c2nc(-c3ccncc3)no2)C1 (configuration not stated)	-4.6	-5.7	5.5*	0.1	0.1	9.9
CSc1ccccc1NC(=O)CN(C)CC(=O)Nc1ccc(C)c(C)c1	13.6	-3.3	0.9	0.1	nt	nt
COc1ccc(OC)c(CNC(=O)CCC2(Cc3ccc(F)cc3)CCC(=O)N2)c1 (configuration not stated)	8.5	0.1	-0.8	0.0	nt	nt
O=C(NCCc1ccccc1)C1CC(=O)N(c2ccc(Br)cc2)C1 (configuration not stated)	13.0	1.1	5.5*	0.2	0.8	-6.6
O=C(N/N=C/c1c2ccccc2cc2ccccc12)C(=O)Nc1ccccc1F	6.5	-0.2	0.7	0.0	nt	nt
COc1ccccc1NC(=O)CC(C(=O)O)N(C)C (configuration not stated)	15.1	9.0	3.0	0.0	nt	nt
CC(=O)C1=C(C)NC(SCC=C(C)C)=C(C#N)C1C1C=CC(Cl)C=C1 (configuration not stated)	-6.8	-2.8	5.4*	0.2	1.1	-13.3
COc1cc(/C=N/NC(=O)Cn2nnc(-c3ccccc3)n2)cc2sc(=O)oc12	5.1	9.0	8.0*	0.0	-0.1	4.4
CCN(CC)C(=O)Cn1nnc2ccccc2c1=O	3.7	-7.5	-0.9	0.5	nt	nt
Cc1cccc(NC(=O)CN2C(=O)N/C(=C/c3ccc(Cl)s3)C2=O)c1	9.2	-16.5	-0.1	0.0	nt	nt
SMILES	MITF inh	TEAD-YAP inh	GPR151 ag	FBW7 act	GPR151 conf act	GPR119 counter
NS(=O)(=O)c1ccc(CNC(=O)Nc2ccc(Br)cc2Cl)cc1	11.9	-8.8	8.7*	0.0	-0.8	-13.5
COc1ccc(-c2nnc3sc(NC(=O)c4ccccc4C)nn23)cc1OC	-0.1	-2.2	8.8*	0.0	0.5	1.2
CC1(C)Cc2c(sc3nc(-c4cc5ccccc5o4)n(N)c(=O)c23)CO1	2.2	-11.6	6.4*	-0.2	0.5	-1.9
Fc1cc(-c2ccnc(Nc3ccc(-n4cnc(-c5ccc(Cl)cn5)n4)cc3)n2)cc(N2CCOCC2)c1	13.2	5.5	0.8	0.1	nt	nt
Cc1cccn2c(CN3CCOCC3)c(C(=O)N3CCCCC3)nc12	7.5	-13.0	-0.3	-0.1	nt	nt
COC(=O)c1c(NC(=O)c2ccc3ccccc3c2)sc2c1CCN(C)C2	-2.5	-3.6	-0.6	0.3	nt	nt
